From PubChem BioAssay (NCATS) come the findings set out here.

Values joined by “and” are separate entries in the source; they are usually repeats but may differ in a detail not shown here. Equal entries are not always repeated. Results filed as inconclusive are left out. More than one record can exist for a structure, and the calls need not agree. Active and inactive are the calls of the source. Unless noted, the call rests on the fitted dose curve; in most records, active means well fitted curve in the direction sought with a large enough effect; inconclusive means small, poorly fitted or top-dose-only effect, or another doubt; inactive means no such curve, though single readings can be large; an effect the other way counts as inactive or inconclusive.

The nature of assay [1]: qHTS profiling for inhibitors of Plasmodium falciparum proliferation (AID 504749). Further: potency means the concentration at half of the fitted maximal effect.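 On activity, negative = inhibition: 0% = DMSO vehicle and full inhibition = artemisinin control.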 On all read-outs here: nearly all actives have a fitted effect of over 60% in size. The following applies: P. falciparum in erythrocytes, SYBR Green DNA, 72 h; for activity, negative = inhibition: at 28.7 µM (top of the series). The essentials: (§1)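 In a 72 h erythrocytic culture (37 C, humidified, 5% CO2) at 2.5% hematocrit and 0.3% starting parasitemia, compounds were tested; SYBR Green I in detergent lysis buffer stained parasite DNA overnight.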

The subject of another assay is 3D7. Described as above. The conditions noted are these: P. falciparum in erythrocytes, SYBR Green DNA, 72 h; series mostly up to 28.7 µM. Summed up: as §1
Assay [2] is described as follows: qHTS drug screen for cell cycle checkpoint inhibitors in PARPi-resistant BRCA-mutant ovarian cancer cell lines. (AID 1963452; calls by dose curve; further: potency means the concentration at half of the fitted maximal effect). The conditions noted are these: PEO1/OlaR viability, CellTiter-Glo luminescence, 96 h; for Z-AUC: stronger effect = lower value. Summed up:
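PEO1, PEO4 and PEO1/OlaR ovarian cancer cells, 600 per well, exposed 96 h at 37C to a dilution series. Viability read by CellTiter-Glo luminescence, normalized to DMSO and empty wells; activity summarized as Z-AUC.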

A further assay concerns 7G8. Put plainly: qHTS profiling for inhibitors of Plasmodium falciparum proliferation (AID 504749). Further: nearly all actives have a fitted effect of over 60% in size. Further: potency means the concentration at half of the fitted maximal effect.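 On activity, negative = inhibition: 0% = DMSO vehicle and full inhibition = artemisinin control.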 The conditions noted are these: P. falciparum in erythrocytes, SYBR Green DNA, 72 h; series mostly up to 28.7 µM. Summed up:
as §1

Assay [3] in a line: KB-8-5-11 P-gp reporter qHTS against the NCATS DSHEA and TCM libraries (AID 1919977). Further: 0% is about no effect. The essentials: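 CellTiter-Glo luminescence measured viability after ~72 h exposure (37C, 5% CO2) of KB-8-5-11 cervical adenocarcinoma cells overexpressing P-gp. Colchicine was omitted during assay. Substances were tested as titrations.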
A short description of assay [4]: qHTS Counterscreen for compound interference against the NCATS DSHEA and TCM libraries (AID 1919978).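 Further: compounds preincubated with 1 µM D-luciferin or buffer before detection reagent; % of control where 0% means no effect.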 The following applies: firefly luciferase detection reagent interference, luminescence. Summed up:
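With 1 uM D-luciferin or phosphate buffer only, compounds at final 19.5 nM–39.8 uM were incubated for 15 min at room temperature. Luciferase detection reagent was then added, and luminescence was measured after a further 30 min at room temperature.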

A short description of assay [5]: Dual reporter qHTS for agonist of Pregnane X Receptor (hPXR) against the NCATS DSHEA and TCM libraries: Fluorescence readout (AID 1920058). Further: 0% is about no effect. Summed up: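 In this qHTS counter-read, reporter-bearing HepG2 cells in charcoal-stripped serum received substances for approximately 24 h before viability was assessed fluorometrically with CellTiter-Fluor.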
Assay [6] deals with Nuclear receptor subfamily 1 group I member 2 (Homo sapiens) (UniProt O75469). The assay can be described thus: Dual reporter qHTS for agonist of Pregnane X Receptor (hPXR) against the NCATS DSHEA and TCM libraries: Luminescence readout (AID 1920059). Further: 0% is about no effect. Summed up: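 Luminescent PXR reporter read (ONE-Glo) after a CellTiter-Fluor viability read, following 24 h, 37C treatment of HepG2 cells stably carrying hPXR-Luc.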

Assay [7] is described as follows: Dual reporter qHTS for antagonist of Pregnane X Receptor (hPXR) against the NCATS DSHEA and TCM libraries: Fluorescence Readout (AID 1920061). Further: 0% is about no effect. The essentials:
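hPXR-Luc HepG2 cells exposed 24 h at 37 C to compounds with 2 uM rifampicin in antagonist mode; luciferase luminescence measured by ONE-Glo, with CellTiter-Fluor viability read beforehand.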

Setting [8] is: measured here: PEO1 parental Z-AUC.

Chain of Nuclear receptor subfamily 1 group I member 2 (Homo sapiens) (O75469 whole entry, looked up): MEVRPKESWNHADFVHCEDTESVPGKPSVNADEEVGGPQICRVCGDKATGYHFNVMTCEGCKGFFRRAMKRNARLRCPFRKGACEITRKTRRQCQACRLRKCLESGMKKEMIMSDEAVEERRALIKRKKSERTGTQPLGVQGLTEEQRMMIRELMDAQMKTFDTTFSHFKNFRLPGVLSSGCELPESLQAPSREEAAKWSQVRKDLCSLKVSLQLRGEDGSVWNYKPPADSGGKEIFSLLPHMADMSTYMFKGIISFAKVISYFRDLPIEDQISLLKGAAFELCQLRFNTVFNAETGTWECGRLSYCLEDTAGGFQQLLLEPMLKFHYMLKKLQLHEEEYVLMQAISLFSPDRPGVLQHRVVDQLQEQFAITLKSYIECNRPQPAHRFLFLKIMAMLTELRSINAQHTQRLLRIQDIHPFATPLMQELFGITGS

Regarding `CC12NC(Cc3ccccc31)c1ccccc12` (stereo unspecified), the activity, negative = inhibition in assay [1] (parasite line A) is -7.25% (inactive); in assay [1] (parasite line B), 6.66% (inactive). For the same compound, the Potency result with 3D7 is “inactive”.
In the case of `CC(=O)c1c(O)c(C)c(O)c(Cc2c(O)c3c(c(C(=O)/C=C/c4ccccc4)c2O)OC(C)(C)C=C3)c1O`, the Z-AUC in assay [2] was 1.03 (inactive); in assay [2] (setting [8]), 0.667; in [2] (measured here: PEO4 Z-AUC), 0.636.
Consider `O=C1CN=C(c2ccccc2)c2cc(Cl)ccc2N1CC1CC1`, for which the activity, negative = inhibition was -5.97% (inactive) in assay [1] (parasite line A) and -9.8% (inactive) in assay [1] (parasite line B).
Regarding `O=C1C2CC=CCC2C(=O)N1SC(Cl)(Cl)Cl` (stereo unspecified), the activity, negative = inhibition was -6.95% (inactive) in assay [1] (parasite line A) and 5.29% (inactive) in assay [1] (parasite line B). Further, the Potency entry in the assay with 3D7 was “inactive”.
Take `C/C(=C\c1csc(C)n1)[C@@H]1C[C@@H]2O[C@]2(C)CCC[C@H](C)[C@H](O)[C@@H](C)C(=O)C(C)(C)[C@@H](O)CC(=O)O1`: the Potency in assay [2] was 0.0078 µM (active); in assay [1] (parasite line A), 0.002 µM (active); in assay [1] (parasite line B) it was 0.0035 µM (active); in the assay with 3D7, 0.0032 µM (active). Also, the values for the Z-AUC in assay [2] (setting [8]) and in assay [2] (measured here: PEO4 Z-AUC) were -2.7 and -2.48, respectively.
Regarding `CCCC(=O)OC(C(Cl)(Cl)Cl)P(=O)(OC)OC` (stereo unspecified), the activity, negative = inhibition in assay [1] (parasite line A) was -16.7% (inactive); in [1] (parasite line B), -35.8% (inactive).
Take `O=C1CN(O)C(c2ccccc2)=c2cc(Cl)ccc2=N1`: the activity, negative = inhibition was 7.13% (inactive) in assay [1] (parasite line A) and 1.2% (inactive) in [1] (parasite line B). Moreover, the Potency entry in the assay with 3D7 was “inactive”.
On the same counts, the results for `CC1CCC(C(C)C)C(OC(=O)c2ccccc2N)C1` (stereo unspecified) are -17.5% (inactive), -19.4% (inactive) and “inactive”.
On the same counts, the results for `CCOP(=O)(OCC)O/C(=C/Cl)c1ccc(Cl)cc1Cl` are -27.9% (inactive), -21.8% (inactive) and “inactive”.
On the same counts, the results for `c1ccc2cc(CC3=NCCN3)ccc2c1` are 3.45% (inactive), -0.535% (inactive) and “inactive”.
As to `CC(C)(C)c1cc(O)ccc1O`, the activity, negative = inhibition in assay [1] (parasite line A) was -22.4% (inactive). For the same compound, the Potency was 7.94 µM (active) in assay [1] (parasite line A); 8.91 µM (active) in assay [1] (parasite line B); 2.24 µM (active) in the assay on 3D7; 3.16 µM (active) and 2.82 µM (active) in the assay with 7G8.
Take `Clc1ccc(C2(Cn3cncn3)OCCO2)c(Cl)c1`: the activity, negative = inhibition in assay [1] (parasite line A) is 8.04% (inactive); in assay [1] (parasite line B) it was -7.5% (inactive). The Potency entry with 3D7 was “inactive”.
Turning to `COc1cc(C)[nH]c(=O)c1CNC(=O)c1c(C)n([C@H](C)C2CCOCC2)c2ccccc12`, the results for the Z-AUC in assay [2], in assay [2] (setting [8]) and in assay [2] (measured here: PEO4 Z-AUC) were 0.466 (inactive), 0.504 and 0.135, respectively.
For `O=C(NC(=O)c1c(F)cccc1F)Nc1ccc(Cl)c(Oc2ncc(C(F)(F)F)cc2Cl)c1`, the activity, negative = inhibition in assay [1] (parasite line A) was 9.79% (inactive); in assay [1] (parasite line B), -1.85% (inactive). Besides, in the assay on 3D7, the Potency entry is “inactive”.
On to `CNC(C)C(O)c1ccc(O)cc1` (stereo unspecified), for which the result in assay [3], in assay [5], in assay [6] and in [7] was inactive. Also, the max response in assay [4] was -3.49% (inactive). Further, the activity, negative = inhibition is 5.26% (inactive) in assay [1] (parasite line A) and -1.7% (inactive) in assay [1] (parasite line B). Further, the Potency result in the assay on 3D7 and with 7G8 was “inactive” each time.
`C=C[C@H]1CN2CC[C@H]1C[C@@H]2[C@@H](O)c1ccnc2ccccc12`: the Z-AUC in assay [2] was 1.32 (inactive); in [2] (setting [8]), 0.858; in [2] (measured here: PEO4 Z-AUC) it was 1.06.
For `CC(C)Nc1ccc(Nc2ccccc2)cc1`, the values for the Potency in [1] (parasite line A) and in assay [1] (parasite line B) were 3.16 µM (active) and 5.01 µM (active), respectively.
On the same counts, the results for `Oc1cccc[c]1[Hg][Cl]` are 5.01 µM (active) and 6.31 µM (active).
